Laboratory results as given in PubChem BioAssay.
Calls of active or inactive are those of the source.

Tests used:
[1] = binders of probe aFSTL3 on microarray, primary screen, stem cell growth factor project, biochemical, small-molecule microarray, fluorescence 635/667 (AID 1064); conditions: higher = more signal;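 further: measures binding of the biotinylated anti-FSTL3 antibody to printed compounds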
[2] = binders from COS7 lysate, DM2A8 probe, primary screen, torsin A project, cell lysate, small-molecule microarray, fluorescence 635/667 (AID 1065); conditions: higher = more signal, COS7 lysate expressing mutant human TOR1A
[3] = binders of probe aFGF2 on microarray, primary screen, stem cell growth factor project, biochemical, small-molecule microarray, fluorescence 635/667 (AID 1067); conditions: higher = more signal;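 further: measures binding of biotinylated aFGF2 protein to printed compounds on slides; z-score merges feature fluorescence and signal-to-noise across triplicate slides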
[4] = binders of probe aFGF10 on microarray, primary screen, stem cell growth factor project, biochemical, small-molecule microarray, fluorescence 635/667 (AID 1071); conditions: higher = more signal;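 further: score merges 667 nm spot intensity and signal to noise from triplicate slides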
[5] = target: Neurogenic locus notch homolog protein 2 (Homo sapiens) (UniProt Q04721); test: Notch2 binders on small-molecule microarrays, primary screen, biochemical, small-molecule microarray, 635 nm fluorescence, stem cell growth factors (AID 1073); conditions: Notch2 binding, higher = more signal
Sequence of Neurogenic locus notch homolog protein 2 (Homo sapiens) (Q04721 whole entry, looked up, canonical isoform): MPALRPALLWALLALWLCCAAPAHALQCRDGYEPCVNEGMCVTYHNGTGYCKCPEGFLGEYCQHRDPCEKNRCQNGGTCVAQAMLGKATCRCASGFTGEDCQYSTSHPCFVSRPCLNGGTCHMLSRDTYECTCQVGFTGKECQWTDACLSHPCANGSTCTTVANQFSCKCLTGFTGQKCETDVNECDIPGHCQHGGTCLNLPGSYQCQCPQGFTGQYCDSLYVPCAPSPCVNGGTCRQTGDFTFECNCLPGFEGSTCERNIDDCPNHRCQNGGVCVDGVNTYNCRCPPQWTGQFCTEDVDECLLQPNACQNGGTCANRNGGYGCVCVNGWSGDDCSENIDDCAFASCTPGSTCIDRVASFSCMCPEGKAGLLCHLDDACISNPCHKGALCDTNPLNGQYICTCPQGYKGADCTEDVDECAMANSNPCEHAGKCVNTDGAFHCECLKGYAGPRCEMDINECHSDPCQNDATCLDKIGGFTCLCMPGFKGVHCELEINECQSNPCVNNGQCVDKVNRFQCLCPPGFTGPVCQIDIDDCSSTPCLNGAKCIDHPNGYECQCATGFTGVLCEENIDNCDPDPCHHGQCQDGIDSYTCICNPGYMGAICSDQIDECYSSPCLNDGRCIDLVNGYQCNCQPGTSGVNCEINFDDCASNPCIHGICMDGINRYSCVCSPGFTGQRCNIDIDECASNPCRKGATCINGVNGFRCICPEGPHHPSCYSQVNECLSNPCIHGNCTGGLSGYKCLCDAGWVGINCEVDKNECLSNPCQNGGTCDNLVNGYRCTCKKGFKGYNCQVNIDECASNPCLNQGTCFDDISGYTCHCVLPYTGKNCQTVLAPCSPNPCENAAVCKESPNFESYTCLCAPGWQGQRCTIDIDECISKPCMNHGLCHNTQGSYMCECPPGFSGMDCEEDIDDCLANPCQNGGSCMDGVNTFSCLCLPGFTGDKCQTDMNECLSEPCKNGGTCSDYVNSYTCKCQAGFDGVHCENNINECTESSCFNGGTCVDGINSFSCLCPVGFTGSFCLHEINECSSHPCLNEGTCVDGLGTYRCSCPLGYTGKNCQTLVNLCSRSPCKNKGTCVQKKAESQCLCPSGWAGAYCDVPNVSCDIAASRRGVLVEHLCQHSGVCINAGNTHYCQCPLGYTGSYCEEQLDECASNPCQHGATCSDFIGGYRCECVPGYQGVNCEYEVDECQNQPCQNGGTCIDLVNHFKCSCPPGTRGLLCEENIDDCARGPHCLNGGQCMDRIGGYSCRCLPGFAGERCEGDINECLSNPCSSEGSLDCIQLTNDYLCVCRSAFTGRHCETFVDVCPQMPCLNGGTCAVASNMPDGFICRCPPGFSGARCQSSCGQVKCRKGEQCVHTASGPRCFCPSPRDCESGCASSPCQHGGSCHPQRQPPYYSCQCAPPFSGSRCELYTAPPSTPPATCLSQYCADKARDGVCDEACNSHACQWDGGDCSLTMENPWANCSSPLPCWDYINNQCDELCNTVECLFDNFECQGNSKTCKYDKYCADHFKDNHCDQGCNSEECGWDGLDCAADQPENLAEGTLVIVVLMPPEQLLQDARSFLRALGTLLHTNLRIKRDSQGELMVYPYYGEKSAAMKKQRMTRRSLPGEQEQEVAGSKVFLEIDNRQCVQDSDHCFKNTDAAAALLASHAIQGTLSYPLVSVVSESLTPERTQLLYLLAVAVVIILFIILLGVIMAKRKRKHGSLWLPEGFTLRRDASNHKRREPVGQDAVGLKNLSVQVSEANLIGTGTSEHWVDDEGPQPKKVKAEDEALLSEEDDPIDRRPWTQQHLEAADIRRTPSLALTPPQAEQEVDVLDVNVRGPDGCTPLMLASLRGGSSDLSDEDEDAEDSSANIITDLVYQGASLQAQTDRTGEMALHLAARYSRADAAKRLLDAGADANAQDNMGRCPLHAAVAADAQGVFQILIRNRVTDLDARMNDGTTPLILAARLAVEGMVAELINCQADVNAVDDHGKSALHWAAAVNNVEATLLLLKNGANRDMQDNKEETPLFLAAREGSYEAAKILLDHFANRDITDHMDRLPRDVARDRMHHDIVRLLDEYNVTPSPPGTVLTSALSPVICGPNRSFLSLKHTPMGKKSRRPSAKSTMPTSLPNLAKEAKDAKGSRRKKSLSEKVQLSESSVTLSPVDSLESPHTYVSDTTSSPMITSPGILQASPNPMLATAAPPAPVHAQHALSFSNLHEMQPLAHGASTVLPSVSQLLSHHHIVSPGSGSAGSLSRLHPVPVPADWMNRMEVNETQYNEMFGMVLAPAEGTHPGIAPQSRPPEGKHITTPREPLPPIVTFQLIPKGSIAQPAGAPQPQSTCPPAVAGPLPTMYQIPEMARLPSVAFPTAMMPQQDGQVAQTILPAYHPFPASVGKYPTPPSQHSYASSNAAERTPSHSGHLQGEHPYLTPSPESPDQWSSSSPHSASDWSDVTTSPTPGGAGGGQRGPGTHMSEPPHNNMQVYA

[6] = target: Pro-neuregulin-1, membrane-bound isoform (Homo sapiens) (UniProt Q02297); test: NRG1 binders on small-molecule microarrays, primary screen, psychiatric disease protein project, biochemical, small-molecule microarray, fluorescence 635/667 (AID 1075); conditions: NRG1 binding, 635 nm fluorescence, higher = more signal;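 further: score combines 667 nm spot fluorescence with signal to noise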
[7] = tested on: Neuregulin-1 EGF-like domain; test: binders of neuregulin-1 EGF-like domain, primary screen, biochemical, small-molecule microarray, 635 nm fluorescence (AID 1081); conditions: small-molecule microarray binding, higher = more signal;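 further: binding of the protein to compounds printed on small-molecule microarray slides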
[8] = FRG1 promoter luciferase signal modulators, primary screen, FRG1 inhibition for FSHD, cell-based, C2C12 myotubes, firefly/Renilla luciferase, luminescence (AID 1084); conditions: higher = more signal, called active from +8 up or from −8 down
[9] = binders of probe aFST on microarray, primary screen, stem cell growth factor project, biochemical, small-molecule microarray, fluorescence 635/667 (AID 1086); conditions: higher = more signal;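 further: score merges 667 nm fluorescence with signal-to-noise of each printed compound spot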
[10] = binders of probe aHhip on microarray, primary screen, stem cell growth factor project, biochemical, small-molecule microarray, fluorescence 635/667 (AID 1087); conditions: higher = more signal;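 further: score merges spot fluorescence at 667nm with spot signal to noise ratio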
[11] = tested on: PRMT1 (protein arginine N-methyltransferase 1); test: PRMT1 binders on small-molecule microarrays, primary screen, biochemical, small-molecule microarray, 635 nm fluorescence (AID 1088); conditions: small-molecule microarray binding, higher = more signal;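 further: binding of Prmt1 protein to compounds spotted on small-molecule microarray slides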
[12] = yeast growth modulation, basal conditions, primary screen, YJM789 clinical isolate, OD600, 24 h (AID 1089);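 further: growth of clinical yeast isolate S. cerevisiae YJM 789 seeded 1000 cells per well; test concentration not given here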; conditions: S. cerevisiae YJM789 growth, higher = more signal, called active from +8 up or from −8 down
[13] = fission yeast growth modulation, primary screen, strain 972, OD600, 24 h, no modulator (AID 1090);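 further: basal condition with compound alone and no growth modifier present; test concentration not given here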; conditions: S. pombe 972 growth, higher = more signal, called active from +8 up or from −8 down
[14] = S. cerevisiae growth modulation with rapamycin, primary screen, strain BY4716, OD600, 96 h (AID 1091); conditions: higher = more signal, called active from +8 up or from −8 down; further: test concentration not given here
[15] = target: Torsin-1A-interacting protein 2 (Homo sapiens) (UniProt Q8NFQ8); test: LULL1 binders on small-molecule microarray, primary screen, cell lysate, human LULL1 lysate, 635/667 nm fluorescence (AID 1092); conditions: hLULL1 lysate binding, 635 nm fluorescence, higher = more signal;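 further: probe is lysate of COS7 cells overexpressing human LULL1; score merges per-feature 667 nm fluorescence with signal-to-noise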
[16] = E. coli growth modulation, two-sided OD650, primary screen, E. coli filamentation project, strain DRC41, 24 h (AID 1093); conditions: OD650, 24 h, higher = more signal, called active from +8 up or from −8 down;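 further: MC1000 strain lacking acrAB efflux and sulA so SOS filamentation is blocked; test concentration not given here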
[17] = small-molecule microarray binders of probe aLefty2, primary screen, biochemical, biotinylated probe, 635/667 nm fluorescence (AID 1094); conditions: higher = more signal;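 further: score merges spot fluorescence near 667 nm with spot signal-to-noise ratio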
[18] = tested on: Noggin (protein binding on small-molecule microarray); test: Noggin binders on small-molecule microarray, primary screen, biochemical, 635/667 nm fluorescence (AID 1095); conditions: 635 nm fluorescence, higher = more signal;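 further: score merges 667 nm feature fluorescence with signal to noise over triplicate slides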
[19] = target: Neurogenic locus notch homolog protein 3 (Homo sapiens) (UniProt Q9UM47); test: NOTCH3 binders on small-molecule microarray, primary screen, biochemical, 635/667 nm fluorescence (AID 1096); conditions: NOTCH3 binding, 635 nm fluorescence, higher = more signal
Sequence of Neurogenic locus notch homolog protein 3 (Homo sapiens) (Q9UM47 whole entry, looked up): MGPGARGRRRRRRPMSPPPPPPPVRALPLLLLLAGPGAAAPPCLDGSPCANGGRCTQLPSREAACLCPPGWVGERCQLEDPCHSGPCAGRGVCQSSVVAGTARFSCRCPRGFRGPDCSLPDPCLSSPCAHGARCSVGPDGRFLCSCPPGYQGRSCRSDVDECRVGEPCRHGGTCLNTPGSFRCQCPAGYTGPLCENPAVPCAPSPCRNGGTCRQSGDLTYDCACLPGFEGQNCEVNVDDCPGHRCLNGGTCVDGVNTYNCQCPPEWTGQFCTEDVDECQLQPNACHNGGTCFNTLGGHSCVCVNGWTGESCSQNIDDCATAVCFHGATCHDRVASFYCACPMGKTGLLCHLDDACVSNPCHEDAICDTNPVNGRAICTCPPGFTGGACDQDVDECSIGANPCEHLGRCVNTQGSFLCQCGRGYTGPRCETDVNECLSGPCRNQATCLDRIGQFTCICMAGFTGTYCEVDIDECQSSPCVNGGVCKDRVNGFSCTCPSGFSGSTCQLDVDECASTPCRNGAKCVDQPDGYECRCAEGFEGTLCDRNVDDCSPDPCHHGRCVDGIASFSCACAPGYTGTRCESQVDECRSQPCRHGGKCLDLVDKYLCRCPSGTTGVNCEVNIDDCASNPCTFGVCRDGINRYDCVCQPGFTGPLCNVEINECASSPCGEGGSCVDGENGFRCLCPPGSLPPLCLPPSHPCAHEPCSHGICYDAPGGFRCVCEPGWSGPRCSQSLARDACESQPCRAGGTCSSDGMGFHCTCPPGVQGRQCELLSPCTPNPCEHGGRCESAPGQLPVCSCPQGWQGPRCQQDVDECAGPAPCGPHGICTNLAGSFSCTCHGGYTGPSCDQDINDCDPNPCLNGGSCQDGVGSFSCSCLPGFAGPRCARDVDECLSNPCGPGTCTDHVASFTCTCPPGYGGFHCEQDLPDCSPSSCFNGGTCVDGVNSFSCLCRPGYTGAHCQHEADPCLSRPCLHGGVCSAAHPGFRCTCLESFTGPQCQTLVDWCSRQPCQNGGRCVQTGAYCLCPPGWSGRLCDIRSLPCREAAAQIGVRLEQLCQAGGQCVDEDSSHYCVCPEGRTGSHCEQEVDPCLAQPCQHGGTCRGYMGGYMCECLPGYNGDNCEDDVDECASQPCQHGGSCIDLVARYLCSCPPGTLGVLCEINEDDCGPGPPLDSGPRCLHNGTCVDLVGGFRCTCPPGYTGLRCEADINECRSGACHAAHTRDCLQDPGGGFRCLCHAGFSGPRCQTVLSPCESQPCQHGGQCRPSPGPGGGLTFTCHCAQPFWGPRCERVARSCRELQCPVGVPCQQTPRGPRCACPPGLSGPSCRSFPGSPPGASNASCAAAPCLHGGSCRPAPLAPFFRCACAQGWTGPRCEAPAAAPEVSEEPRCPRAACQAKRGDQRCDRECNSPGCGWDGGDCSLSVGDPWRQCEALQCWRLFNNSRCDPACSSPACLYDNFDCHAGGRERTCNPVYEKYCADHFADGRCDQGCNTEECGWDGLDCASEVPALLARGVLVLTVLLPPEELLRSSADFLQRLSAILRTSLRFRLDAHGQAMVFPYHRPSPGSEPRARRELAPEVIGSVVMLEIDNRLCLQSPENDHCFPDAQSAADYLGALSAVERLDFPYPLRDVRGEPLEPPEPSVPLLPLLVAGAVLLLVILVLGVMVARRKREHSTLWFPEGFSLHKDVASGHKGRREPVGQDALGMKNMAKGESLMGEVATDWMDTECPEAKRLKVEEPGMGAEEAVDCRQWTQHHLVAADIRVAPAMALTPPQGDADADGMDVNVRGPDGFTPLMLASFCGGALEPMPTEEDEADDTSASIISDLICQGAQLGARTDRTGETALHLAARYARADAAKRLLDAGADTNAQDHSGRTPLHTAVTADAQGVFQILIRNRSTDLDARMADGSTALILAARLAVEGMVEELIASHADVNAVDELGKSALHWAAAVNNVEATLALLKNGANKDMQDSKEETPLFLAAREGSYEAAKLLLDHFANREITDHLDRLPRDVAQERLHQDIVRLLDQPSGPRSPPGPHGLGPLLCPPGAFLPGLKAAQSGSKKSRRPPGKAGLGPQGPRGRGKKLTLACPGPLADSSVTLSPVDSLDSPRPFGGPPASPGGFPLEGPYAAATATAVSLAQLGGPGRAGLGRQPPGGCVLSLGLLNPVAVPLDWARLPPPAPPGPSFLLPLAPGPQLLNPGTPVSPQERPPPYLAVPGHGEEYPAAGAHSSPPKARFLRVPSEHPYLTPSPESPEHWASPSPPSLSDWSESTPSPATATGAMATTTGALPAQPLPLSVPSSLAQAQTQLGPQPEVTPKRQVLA

[20] = small-molecule microarray binders of probe aEGFR, primary screen, biochemical, biotinylated probe, 635/667 nm fluorescence (AID 1097); conditions: higher = more signal;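 further: probe is a biotinylated anti-EGFR antibody binding compounds printed on slides; score combines fluorescence near 667 nm and signal to noise of each spot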

Row | Structure (SMILES) | composite z-score [1] | composite z-score [2] | composite z-score [3] | composite z-score [4] | composite z-score [5] | composite z-score [6] | composite z-score [7] | z-score [8] | composite z-score [9] | composite z-score [10] | composite z-score [11] | z-score [12] | z-score [13] | z-score [14] | composite z-score [15] | z-score [16] | composite z-score [17] | composite z-score [18] | composite z-score [19] | composite z-score [20]
1 | CN1C(=O)C2C=CC(C(O)c3ccc([N+](=O)[O-])cc3)N(Nc3ccccc3)C2C1=O (stereo not given) | -0.001 | 0.135 | 0.235 | 0.889 | 1.62 | 1.75 | 1.16 | -0.439 (inactive) | 0.955 | -0.156 | 1.38 | 0.439 (inactive) | -0.184 (inactive) | 0.315 (inactive) | 3.25 | -1.69 (inactive) | 0.222 | -0.0487 | 1.03 | 0.0089
2 | CC(C)N1CC=CC23O[C@@H]4/C=C\CCCOC(=O)C4[C@H]2C(=O)N(C(C)CO)[C@@H]3C1=O (stereo not given in full) | -0.396 | -0.237 | -0.201 | -0.789 | -0.911 | 0.383 | 0.522 | -0.798 (inactive) | -0.588 | -0.303 | 0.336 | -1 (inactive) | -1.09 (inactive) | -1.08 (inactive) | 1.95 | 1.8 (inactive) | -0.174 | -1.25 | -0.155 | -0.297
3 | Cc1ccc(S(=O)(=O)N2[C@@H](c3ccccc3)C(C(=O)O)=C[C@H]2C(C)(C)C)cc1 | -0.316 | 1.81 | 0.0103 | 0.611 | 1.45 | 1.37 | 1.23 | -1.84 (inactive) | 0.736 | -0.156 | 1.55 | -0.601 (inactive) | -0.273 (inactive) | -0.802 (inactive) | 2.88 | -0.231 (inactive) | 0.152 | 0.126 | 1.08 | 0.131
4 | COC(=O)C1=CC(CCCO)=CC(c2ccc(CN3CCCC3)cc2)N(C)C=C1C(=O)OC (stereo not given) | 0.114 | 1.34 | 0.0755 | 1.21 | 1.13 | 1.93 | 1.18 | 0.48 (inactive) | 0.989 | -0.219 | 0.853 | -0.512 (inactive) | 0.0939 (inactive) | -0.19 (inactive) | 3.4 | 0.0791 (inactive) | 0.0723 | -0.2 | 0.276 | 0.0816
5 | [N-]=[N+]=NCc1ccccc1C[C@]1(C(=O)N2CCCCC2)COC(c2ccc(OCCCO)cc2)=N1 | 0.438 | 0.184 | -0.0151 | 1.01 | 0.207 | 1.13 | 0.996 | -4.13 (inactive) | 1.68 | 2.35 | 1.57 | 0.504 (inactive) | -1.92 (inactive) | 34.8 (active) | 1.55 | 3.43 (inactive) | 0.346 | 0.683 | 0.202 | 0.306
6 | COc1ccc([Si](C)(C)[C@H]2[C@H](CC(=O)N(CCO)Cc3ccccc3)O[C@@]3(C(=O)N(c4ccccc4)c4ccccc43)[C@@H]2C)cc1 | -0.249 | -0.182 | -0.0261 | 0.638 | 0.199 | 0.951 | 0.46 | -1.91 (inactive) | 0.294 | -0.0581 | 1.51 | 1.48 (inactive) | 0.656 (inactive) | 3.73 (inactive) | 1.79 | -0.366 (inactive) | -0.11 | 1.3 | 1.11 | -0.13
7 | COc1ccc(NN2C(C(O)c3ccccc3)C=CC3C(=O)N(C4CCCCC4)C(=O)C32)cc1 (stereo not given) | 0.0373 | 0.166 | 0.0402 | 0.851 | 1.59 | 1.39 | 1.3 | 1.78 (inactive) | 1.5 | 0.224 | 1.56 | -0.0673 (inactive) | 0.991 (inactive) | 1.34 (inactive) | 3.34 | 0.0456 (inactive) | 0.107 | 1.08 | 1.06 | 0.0953
8 | O=C(NCCN1CCOCC1)[C@@H]1c2ccccc2C(=O)N(CC23CC4CC(CC(C4)C2)C3)[C@H]1c1ccc(CO)cc1 | -0.203 | 0.336 | 0.0458 | 0.734 | 1.64 | 1.78 | 1.39 | -2.37 (inactive) | 0.742 | 0.0373 | 1.55 | -0.43 (inactive) | -1.27 (inactive) | 0.223 (inactive) | 3.23 | 0.534 (inactive) | 0.0735 | 0.495 | 1.05 | 0.0353
9 | C=CCC(OC(C)=O)[C@@H]1[C@@H](N(Cc2ccc(-c3ccccc3)cc2)C(=O)Cc2ccc(OC)cc2)c2cc(OCCCO)ccc2N1C(=O)Cc1ccc(OC)cc1 (stereo not given in full) | 0.169 | 0.414 | -0.0363 | 0.479 | -0.076 | 0.851 | 0.0142 | -1.5 (inactive) | 0.195 | 0.411 | 0.622 | -0.0563 (inactive) | 0.68 (inactive) | -0.753 (inactive) | 0.436 | -0.553 (inactive) | 0.0717 | -0.19 | -0.209 | 0.0101
10 | O=C1c2ccccc2[C@](Cc2ccccc2I)(C(=O)NCCN2CCOCC2)[C@H](c2ccc(CO)cc2)N1Cc1ccccc1C(F)(F)F | -0.103 | 0.321 | -0.1 | 0.0371 | 0.614 | 1.2 | 1.25 | -1.66 (inactive) | 0.558 | 0.0156 | 1.56 | -1.06 (inactive) | -1.06 (inactive) | -0.132 (inactive) | 2.95 | -1.82 (inactive) | -0.0376 | 0.307 | 1.01 | -0.109
